Measurements from PubChem BioAssay AID504652 (National Center for Advancing Translational Sciences (NCATS), 2011).
Screen size: about 360,000 compounds; about 11,000 (3.1%) were called active. No stated cut-off is given here; in the data, active means activity change below about -30%; inactive means the rest. The full list was thinned out, with actives kept by preference.

These compounds were tested against D(1A) dopamine receptor (Homo sapiens) (UniProt P21728) (assay: Antagonist of Human D 1 Dopamine Receptor: qHTS). Settings: HEK293 TREx D1 cells, calcium flux, dopamine EC80; at 10 µM; stronger effect = lower value.
How it was run: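 Tetracycline-induced HEK293 T-REx cells with force-coupled D1 receptor were loaded with a no-wash calcium dye. Compound was added after a 10 s baseline and read kinetically for 180 s; EC80 dopamine was then added and calcium flux followed another 180 s.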
On the % scale 0 is the no-effect control and ±100 the full control effect.

D(1A) dopamine receptor (Homo sapiens), sequence (P21728 whole entry, looked up): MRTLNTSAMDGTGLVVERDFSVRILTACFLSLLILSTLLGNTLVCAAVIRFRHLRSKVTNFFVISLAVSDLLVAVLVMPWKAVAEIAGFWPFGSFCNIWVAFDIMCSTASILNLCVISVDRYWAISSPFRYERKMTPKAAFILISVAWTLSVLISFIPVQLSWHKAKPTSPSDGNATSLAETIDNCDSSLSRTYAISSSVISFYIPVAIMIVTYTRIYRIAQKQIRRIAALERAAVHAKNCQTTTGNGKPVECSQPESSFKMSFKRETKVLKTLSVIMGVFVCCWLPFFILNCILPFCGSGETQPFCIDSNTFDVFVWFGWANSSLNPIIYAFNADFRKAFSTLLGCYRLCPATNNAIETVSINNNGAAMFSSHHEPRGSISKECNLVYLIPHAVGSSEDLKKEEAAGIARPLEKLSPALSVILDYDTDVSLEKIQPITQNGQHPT

Row | SMILES | activity change, negative = inhibition
1 | Nc1c(C(=O)c2cccs2)sc2nsc(SCCN3CCCCC3)c12 | -42.4% (active)
2 | O=C(/C=C/c1cccc([N+](=O)[O-])c1)NCCSCc1ccco1 | -26.7% (inactive)
3 | COc1cc2[nH]c(=O)n(Cc3ccc(C(=O)NC4CCN(Cc5ccccc5)CC4)cc3)c(=O)c2cc1OC | 8.55% (inactive)
4 | COc1cc(NC(=O)c2ccc(-c3csc(C)n3)cc2)c(OC)cc1Cl | -3.88% (inactive)
5 | COC(=O)c1cnc(N2CCN(c3ccccc3OC)CC2)c2ccccc12 | -2.99% (inactive)
6 | Cc1ccc(NC(=O)CCNS(=O)(=O)c2ccc3c(c2)oc(=O)n3C)cc1C | -0.228% (inactive)
7 | COc1ccc(C)cc1NC(=O)COCc1cc(-c2cccs2)on1 | 15% (inactive)
8 | CC(NC(=O)c1cc(Sc2ccc(F)cc2F)nc2ccccc12)c1ccccc1 (stereo not drawn) | -44.9% (active)
9 | CCCCOC(=O)CSc1ncnc2sc3c(c12)CCC(C)C3 (stereo not drawn) | -2.54% (inactive)
10 | CCCCN(CC)CCCNC(=O)c1nn(C)c2c1CSc1ccccc1-2 | 13% (inactive)
11 | Cc1nc2c(-c3ccc(F)cc3)c(C)nn2c(C)c1CCC(=O)NCc1ccco1 | -61.2% (active)
12 | Cc1nnc(SC(C)C(=O)Nc2ccc(S(=O)(=O)NC3CCCCC3)cc2)s1 (stereo not drawn) | -34.5% (active)
13 | NC(=O)N1CCCC1C(=O)Nc1ccc(Cl)c(Cl)c1 (stereo not drawn) | -6.92% (inactive)
14 | CCOC(=O)C1=C(CCc2ccccc2)NC(=O)NC1c1ccc2ccccc2c1 (stereo not drawn) | 13.1% (inactive)
15 | N#CC(C(=O)c1ccc(S(=O)(=O)N2CCCCCC2)cc1)c1nc2ccccc2[nH]1 (stereo not drawn) | -22.2% (inactive)
16 | C[C@H](NC(=O)c1nc[nH]c1C(=O)N[C@@H](C)C(=O)OC(C)(C)C)C(=O)OC(C)(C)C | -89.3% (active)
17 | O=C(CSc1nnc(-c2cccs2)n1Cc1ccco1)c1ccc2c(c1)OCO2 | -31.7% (active)
18 | O=c1cc(COc2cccc(C(F)(F)F)c2)nc2sc3c(n12)CCCC3 | -4.09% (inactive)
19 | CC1CCCN(c2nc3c(S(=O)(=O)c4ccc(C(C)C)cc4)nnn3c3ccsc23)C1 (stereo not drawn) | -10.6% (inactive)
20 | CCN(CC)CCNC(=O)CN1N=C(c2ccc(OC)cc2)CCC1=O | 7.52% (inactive)
21 | COc1cc(OC)c(NC(=O)c2cnc(N3CCCC3)nc2C)cc1Cl | -35.8% (active)
22 | CC(=O)c1cc(NC(=O)c2ccccc2)c(=O)oc1/C=C/N(C)C | 0.591% (inactive)

Row | SMILES | activity change, negative = inhibition
23 | CC(C)c1ccc(NC(=O)Cn2nnc(C(=O)NCCc3ccccc3)c2N)cc1 | -8.95% (inactive)
24 | O=C1CCCc2cc(S(=O)(=O)N3CCCC(C(=O)NCc4ccccc4)C3)ccc2N1 (stereo not drawn) | -3.91% (inactive)
25 | COc1ccccc1CNC(=O)COc1ccc(C)nc1[N+](=O)[O-] | 4.17% (inactive)
26 | Cc1ccc2c(=O)c(C(=O)c3ccc(F)cc3)cn(CC(=O)NC3CCCCC3)c2n1 | -3.19% (inactive)
27 | Cc1ccc(-n2c3nc(=O)[nH]c(=O)c-3cc3c(Cl)cccc32)cc1 | 7.04% (inactive)
28 | COc1ccc(CCNC(=O)CN2CCC(n3nnc4cc(F)ccc43)CC2)cc1OC | -3.98% (inactive)
29 | Cc1cc(F)ccc1NC(=S)NCCc1ccccc1 | -15.6% (inactive)
30 | Cc1oc2ccc(O)c(CN3CCCCC3)c2c1C(=O)Nc1cccc(C(F)(F)F)c1 | 11.6% (inactive)
31 | Cc1ccc(NC(=O)CSc2nc3c([nH]c4ccccc43)c(=O)n2-c2ccccc2)cc1Cl | -8.44% (inactive)
32 | COc1ccc(-c2noc(-c3ccc(N4CCN(c5ccccc5)CC4)c([N+](=O)[O-])c3)n2)cc1OC | -6.01% (inactive)
33 | O=C(NC1CCN(Cc2ccccc2)CC1)c1ccc(Oc2cc(Cl)cc(Cl)c2)o1 | -10.1% (inactive)
34 | COc1ccc(C2(Nc3cccc(F)c3)C(=O)c3ccccc3C2=O)cc1 | -16% (inactive)
35 | COC(=O)c1ccc(NC(=O)c2cnn(-c3ccc(Cl)cc3)c2C2CCN(C(=O)OC(C)(C)C)CC2)cc1 | 8.43% (inactive)
36 | CN1C(=O)c2[nH]nc(-c3ccc(F)cc3)c2C1c1ccccn1 (stereo not drawn) | -12.2% (inactive)
37 | CCOC(=O)C1=C(c2ccccc2)Nc2ncnn2C1c1ccc(Cl)cc1 (stereo not drawn) | 6.82% (inactive)
38 | CC(=O)Oc1ccccc1C(=O)Nc1ncc([N+](=O)[O-])s1 | -33.9% (active)
39 | CCC(=O)N(Cc1ccccc1)c1ccccn1 | -9.42% (inactive)
40 | Cc1nc(N2CCN(c3ccccn3)CC2)c2c(C)c(C(=O)Nc3ccc(F)cc3)sc2n1 | 1.11% (inactive)
41 | CC(=O)NC1=NN(C(C)=O)C(C)(c2ccc(C)cc2)S1 (stereo not drawn) | 22.7% (inactive)
42 | Cc1ccc(-c2noc(CSc3nnc(-c4ccc(Cl)cc4)n3C)n2)cc1 | 0.344% (inactive)
43 | Cc1ccccc1-c1nc2cc(NC(=O)c3cccc(OCCC(C)C)c3)ccc2o1 | 0.754% (inactive)
44 | CCOC(=O)c1[nH]c(C)c(CCC(=O)NCc2ccccc2C)c1C | -16.9% (inactive)

Row | SMILES | activity change, negative = inhibition
45 | COc1ccc(C(CC(=O)Nc2ccc(C)cc2)NC(=O)C(F)(F)F)cc1 (stereo not drawn) | -43.5% (active)
46 | C=C1c2c(Cl)ccc(O)c2C(O)=C2C(=O)[C@]3(O)C(O)=C(C(N)=O)C(=O)[C@@H](N(C)C)[C@@H]3[C@@H](O)C12 (stereo partly drawn) | -4.29% (inactive)
47 | CCC(=O)N1CCc2cc(S(=O)(=O)NC(C(=O)NCCc3ccc(C)cc3)C(C)C)ccc21 (stereo not drawn) | 14.4% (inactive)
48 | O=C(Nc1ccc(OC(F)(F)F)cc1)c1cc2c(=O)n3ccccc3nc2s1 | -3.02% (inactive)
49 | C/C(N)=C(/C#N)C(=O)COC(=O)C1=NN(c2ccccc2)C(=O)CC1 | -6.72% (inactive)
50 | COc1ccc(Cl)cc1NC(=O)Cn1nc(-c2ccc(C)cc2)n(C)c1=S | -37.4% (active)
51 | Cc1ccc2nc(CNC(=O)c3ccccc3)[nH]c2c1 | 2.33% (inactive)
52 | COc1ccc(C(=O)NC(=S)Nc2ccccc2N2CCN(S(C)(=O)=O)CC2)cc1OC | -7.6% (inactive)
53 | COc1ccccc1CNC(=O)COC(=O)c1sc(C)nc1C | -37.9% (active)
54 | O=C(NCc1ccco1)/C(=C/c1cccc([N+](=O)[O-])c1)NC(=O)c1ccco1 | -9.94% (inactive)
55 | CCc1cccc(NC(=O)CN(C)S(=O)(=O)c2ccc3[nH]c4c(c3c2)CCCC4)c1 | -15.3% (inactive)
56 | CC(=O)Nc1cccc(OCC(=O)/C=C2\N(C)c3ccccc3C2(C)C)c1 | -35.4% (active)
57 | Cc1ccc(C(=O)NCCSc2c(C)[nH]c3ccccc23)cc1C | -23.5% (inactive)
58 | Cc1cccc(CC(=O)Nc2cccc(-c3cn4cccnc4n3)c2)c1 | -7.29% (inactive)
59 | Cc1ccc(C(=O)NC2CCN(C#N)CC2)cc1 | -16% (inactive)
60 | Cc1ccc(NS(=O)(=O)c2ccc(C(=O)NCCCN3CCOCC3)cc2)cc1 | 26.5% (inactive)
61 | CCOC(=O)N1CCN(S(=O)(=O)c2ccc(Br)cc2)CC1 | -1.63% (inactive)
62 | Cn1cc(S(=O)(=O)N2CCCCCC2)cc1C(=O)N1CCN(c2ccc(F)cc2)CC1 | 5.3% (inactive)
63 | O=C(NC1CCCCC1)c1ccc2c(c1)N(Cc1ccc(Cl)cc1)C(=O)c1ccccc1S2=O (stereo not drawn) | -15.6% (inactive)
64 | CC(=O)Cc1nsc(NC(=O)c2ccc(Cl)cc2Cl)n1 | -11.9% (inactive)
65 | CCOC(=O)c1scc(-c2ccc(C)cc2)c1S(=O)(=O)Nc1cc(C)ccc1C | -6.21% (inactive)
66 | COC(=O)c1cc(NC(=O)c2sc3ccccc3c2Cl)cc(C(=O)OC)c1 | 5.62% (inactive)

Row | SMILES | activity change, negative = inhibition
67 | CCOC(=O)C1CCN(c2nc3c(S(=O)(=O)c4ccc(CC)cc4)nnn3c3ccc(Cl)cc23)CC1 | -7.85% (inactive)
68 | COc1ccc(-c2cc(C(=O)NCc3cc(OC)c(OC)c(OC)c3)[nH]n2)cc1 | -10.2% (inactive)
69 | CCCn1c2ccccc2c2cnn(CC(=O)N3CCCC(C(=O)OCC)C3)c(=O)c21 (stereo not drawn) | 13.4% (inactive)
70 | O=[N+]([O-])c1cccc(S(=O)(=O)NCc2ccccn2)c1 | 8.53% (inactive)
71 | CCNC(=S)N(CCc1c(C)[nH]c2ccc(C)cc12)Cc1ccco1 | -10.7% (inactive)
72 | O=S(=O)(c1ccccc1)N(Cc1cccc(F)c1)c1ccccc1 | -30.7% (active)
73 | N#Cc1c(NC(=O)C2CCCO2)sc2c1CCCCC2 (stereo not drawn) | -19.1% (inactive)
74 | Cc1ccc(C(=O)CSc2nc(-c3ccccc3)nc3c2CCCC3)c(C)c1 | 17.2% (inactive)
75 | O=C(CSc1nccn1Cc1ccc(F)cc1)NCc1ccccc1 | 9.06% (inactive)
76 | Cc1cccc(NC(=O)CSc2nnc(CNC(=O)c3cccc(C)c3)n2-c2ccccc2)c1 | -12.8% (inactive)
77 | O=C(CSc1ccc([N+](=O)[O-])cn1)Nc1ccc(N2CCOCC2)cc1 | 0.609% (inactive)
78 | COc1ccc(OCC(=O)Nc2ccc(N3CCC(C)CC3)cc2)cc1 | -33.3% (active)
79 | COc1ccc(C(=O)NC(C)CCc2ccccc2)c(OC)c1 (stereo not drawn) | -36.3% (active)
80 | CCOc1ccc(C(NC(=O)c2cc(OC)c(OC)c(OC)c2)c2cc(Cl)c3cccnc3c2O)cc1 (stereo not drawn) | 1.85% (inactive)
81 | COc1cccc(C(c2c(O)cc(C)n(Cc3ccco3)c2=O)N2CCN(c3ccccc3)CC2)c1 (stereo not drawn) | 4.67% (inactive)
82 | CCOc1ccc(NC(=O)C(CC(C)C)N2Cc3ccccc3C2=O)cc1 (stereo not drawn) | 6.62% (inactive)
83 | CCOc1ccccc1N(CC)C(=O)Nc1cn(C)c(=O)c2ccccc12 | -33.9% (active)
84 | Cc1c(C)n(Cc2ccc(Cl)cc2)c2ccc(C(=O)NCCCN3CCOCC3)cc12 | -28% (inactive)
85 | CCn1cc(C(=O)NCc2ccc3c(c2)OCO3)c2cc(OC)c(OC)cc2c1=O | -40.7% (active)
86 | Cn1c(=O)c2sccc2n2c(CCC(=O)NCc3ccccc3Cl)nnc12 | -4.17% (inactive)
87 | COC(=O)c1sc(-c2ccc(C(C)(C)C)cc2)cc1NC(=O)/C=C/C(=O)O | -37% (active)
88 | CC(C)N(Cc1ccccc1)C(=S)Nc1ccc(OC(F)F)cc1 | -4.75% (inactive)
